# According to PubChem BioAssay (NCATS):
# Inconclusive results are not listed. Entries that show only a call come without a potency. Unmarked numbers belong to inactive results. Activity calls are given as the source filed them. The call rests on the fitted dose curve; in most records, active means well fitted curve in the direction sought with a large enough effect; inconclusive means small, poorly fitted or top-dose-only effect, or another doubt; inactive means no such curve, though single readings can be large; an effect the other way counts as inactive or inconclusive. Where a SMILES comes first, the peptide text is derived from it. [ ]: non-standard residue; d: D form. dPhe(4-Cl) = N[C@H](Cc1ccc(Cl)cc1)C(=O)O; d2Nal = N[C@H](Cc1ccc2ccccc2c1)C(=O)O; dCit = NC(=O)NCCC[C@@H](N)C(=O)O; d3Pal = N[C@H](Cc1cccnc1)C(=O)O
# Legend:
# PA-1 = experiment: Primary qHTS to identify gynecologic anti-cancer compounds using libraries of approved drugs and bioactive compounds (AID 1345084); settings: Gynecologic cancer cell panel viability, ATPlite luminescence, 48 h; series mostly up to 57.5 µM; further: nearly all actives have a fitted effect of over 55% in size
# How it was run: (§1)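 Five-point cytotoxicity, 48 h drug exposure at 37 C, 5% CO2, on cells seeded 16 h beforehand. ATP content read by ATPlite luminescence.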
# Tov112D = experiment: as above; settings: Gynecologic cancer cell panel viability, ATPlite luminescence, 48 h; series mostly up to 57.5 µM
# How it was run: as §1
# Tov-21-G = experiment: as above; settings: Gynecologic cancer cell panel viability, ATPlite luminescence, 48 h; series mostly up to 57.5 µM
# How it was run: as §1
# [1] = qHTS assay to identify inhibitors of the type 1 interferon - major histocompatibility complex class I in skeletal muscle: Counter screen cell viability and HiBit confirmation (AID 1347412); settings: iHSKM muscle cells + IFN-b, HiBiT or CellTiter-Glo, 24 h; further: nearly all actives have a fitted effect of over 60% in size
# How it was run: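 After 24 h with human IFN-beta (4 ng/ml) and compound titrations (top 46 uM final, 1:3, 12 points), HLA-B HiBit myoblasts were lysed for either Nano-Glo HiBiT luminescence or CellTiter Glo viability on paired plates.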
# SKOV3 = experiment: Primary qHTS to identify gynecologic anti-cancer compounds using libraries of approved drugs and bioactive compounds (AID 1345084); settings: Gynecologic cancer cell panel viability, ATPlite luminescence, 48 h; series mostly up to 57.5 µM; further: nearly all actives have a fitted effect of over 55% in size
# How it was run: as §1
# Potency means the concentration at half of the fitted maximal effect.
structure (smiles),measurement,setting,value
NC1CCC(Nc2cc(-c3cccc(NCc4cccc(F)c4)n3)c(Cl)cn2)CC1 (configuration not stated),Potency,PA-1,178 nM (active)
same,Potency,Tov112D,891 nM (active)
CN(C)CC1CCOC1(c1ccccc1)c1ccccc1 (configuration not stated),Potency,PA-1,inactive
same,Potency,Tov-21-G,inactive
same,Potency,Tov112D,inactive
C/C=C1\[C@H](O[C@@H]2O[C@H](CO)[C@@H](O)[C@H](O)[C@H]2O)OC=C2C(=O)OCCc3ccc(O)c(c3)Oc3ccc(cc3)CCOC(=O)C[C@H]21,Potency,PA-1,inactive
same,Potency,Tov-21-G,inactive
same,Potency,Tov112D,inactive
CC(=O)O[C@@H]1[C@H](O)[C@@H](O[C@@H]2O[C@@H](C)[C@H](O[C@@H]3OC[C@@H](O)[C@H](O[C@@H]4OC[C@@H](O)[C@H](O)[C@H]4O)[C@H]3O)[C@@H](O[C@@H]3O[C@H](CO)[C@@H](O)[C@H](O)[C@H]3O)[C@H]2O)[C@H](OC(=O)[C@]23CCC(C)(C)C[C@H]2C2=CCC4[C@@]5(C)CC[C@H](O[C@@H]6O[C@H](C(=O)O)[C@@H](O)[C@H](O[C@@H]7OC[C@@H](O)[C@H](O)[C@H]7O)[C@H]6O[C@@H]6O[C@H](CO)[C@H](O)[C@H](O)[C@H]6O)[C@@](C)(C=O)C5CC[C@@]4(C)[C@]2(C)CC3)O[C@@H]1C (some centres not stated),"activity change, negative = cytotoxicity",PA-1,-3.62% [at 6.55 µM]
same,"activity change, negative = cytotoxicity",Tov-21-G,-5.86% [at 6.55 µM]
same,"activity change, negative = cytotoxicity",Tov112D,7.57% [at 6.55 µM]
C/C1=C\CC[C@H](C)CCO[C@@H]2O[C@H](CO[C@@H]3OC[C@](O)(COC1=O)[C@H]3O)[C@@H](O)[C@H](O)[C@H]2O,Potency,PA-1,inactive
same,Potency,Tov-21-G,inactive
same,Potency,Tov112D,inactive
Cc1ccc(S(=O)(=O)Nc2ccccc2N2CCCCC2)s1,Potency,PA-1,inactive
same,Potency,Tov-21-G,inactive
same,Potency,Tov112D,inactive
CC1CCC2C(C)(C)[C@@H](O)CC[C@]2(C)C12Cc1c(O)cc3c(c1O2)CN(C(CCC(=O)O)C(=O)O)C3=O (some centres not stated),Potency,PA-1,inactive
same,Potency,Tov-21-G,inactive
same,Potency,Tov112D,inactive
CC(=O)C=C=C1C(C)(C)CC(O[C@@H]2O[C@H](CO)[C@@H](O)[C@H](O)[C@H]2O)CC1(C)O (some centres not stated),Potency,PA-1,inactive
same,Potency,Tov-21-G,inactive
same,Potency,Tov112D,inactive
O=C(Nc1ccccc1)N1CCN(Cc2ccc3ccccc3n2)CC1,Potency,PA-1,inactive
same,Potency,Tov-21-G,inactive
same,Potency,Tov112D,inactive
NC1(C(=O)NC(CCO)c2ccc(Cl)cc2)CCN(c2ncnc3[nH]ccc23)CC1 (configuration not stated),Potency,PA-1,inactive
same,Potency,Tov-21-G,1260 nM (active)
same,Potency,Tov112D,inactive
C=C1C(=O)O[C@H](CCC)[C@H]1C(=O)O,Potency,PA-1,inactive
same,Potency,Tov-21-G,inactive
same,Potency,Tov112D,inactive
CC(=O)N[C@H](Cc1ccc2ccccc2c1)C(=O)N[C@H](Cc1ccc(Cl)cc1)C(=O)N[C@H](Cc1cccnc1)C(=O)N[C@@H](CO)C(=O)N[C@@H](Cc1ccc(O)cc1)C(=O)N[C@H](CCCNC(N)=O)C(=O)N[C@@H](CC(C)C)C(=O)N[C@@H](CCCN=C(N)N)C(=O)N1CCC[C@H]1C(=O)N[C@H](C)C(N)=O (Ac-[d2Nal][dPhe(4-Cl)][d3Pal]SY[dCit]LRP[dA]-NH2),Potency,PA-1,inactive
same,Potency,Tov-21-G,inactive
same,Potency,Tov112D,inactive
FC(F)(F)c1ccc(Nc2nc(-c3c(C(F)(F)F)nc4ccccn34)cs2)cc1,Potency,PA-1,1260 nM (active)
same,Potency,Tov112D,708 nM (active)
COc1nc2sc(C(=O)NC3CC3)c(N)c2c(C)c1Cl,Potency,PA-1,inactive
same,Potency,Tov-21-G,inactive
same,Potency,Tov112D,inactive
CC(=O)O[C@H]1C[C@@](O)(C(C)C)C2[C@@H](OC(=O)c3ccc(O)cc3)C[C@@]3(C)O[C@H]3C[C@]21C (some centres not stated),Potency,PA-1,inactive
same,Potency,Tov-21-G,inactive
same,Potency,Tov112D,inactive
Cc1ccc(NC(=O)Nc2cc(C(F)(F)F)ccc2F)cc1Nc1ccc2c(c1)NC(=O)/C2=C\c1ccc[nH]1,Potency,PA-1,inactive
same,Potency,Tov-21-G,inactive
same,Potency,Tov112D,inactive
same,Potency,[1]; HiBiT,31300 nM (active)
same,"activity change, negative = inhibition","[1]; Viability, at 45.9 µM (top of the series)",-28%
CC1(C)CCC2(C(=O)OC3OC(CO)C(O)C(O)C3O)CCC3(C)C(=CCC4C5(C)CCC(O)C(C)(C(=O)O)C5CCC43C)C2C1O (configuration not stated),Potency,PA-1,inactive
same,Potency,Tov-21-G,inactive
same,Potency,Tov112D,inactive
CC(C)(C)OC(=O)N1CCC(OCc2nc(-c3ccncc3)no2)CC1,Potency,PA-1,inactive
same,Potency,Tov112D,inactive
O=C(c1ccc2nccnc2c1)N1CCCCC1,Potency,PA-1,inactive
same,Potency,Tov-21-G,inactive
same,Potency,Tov112D,inactive
COc1ccc(CCO[C@@H]2CCCC[C@H]2N2CC[C@@H](O)C2)cc1OC,Potency,PA-1,inactive
same,Potency,Tov-21-G,inactive
same,Potency,Tov112D,inactive
CN[C@H](C(=O)N[C@H](C(=O)N(C)[C@H](/C=C(\C)C(=O)O)C(C)C)C(C)(C)C)C(C)(C)c1ccccc1,Potency,SKOV3,inactive
C[C@@H]1O[C@@H](O[C@H]2[C@H](O)[C@@H](O)[C@H](O[C@H]3[C@H](O[C@H]4CC[C@@]5(C)C(=CC[C@@H]6C5CC[C@]5(C)[C@@H]7[C@H](C[C@@H]65)O[C@]5(CC[C@@](C)(CO[C@@H]6O[C@H](CO)[C@@H](O)[C@H](O)[C@H]6O)O5)[C@H]7C)C4)O[C@H](CO)[C@@H](O)[C@@H]3O)O[C@@H]2CO)[C@H](O)[C@H](O)[C@H]1O (some centres not stated),Potency,PA-1,1780 nM (active)
same,"activity change, negative = cytotoxicity",Tov112D,13% [at 11.6 µM]
